Data reported in PubChem BioAssay AID624136 (Broad Institute, 2012).
Screen size: about 17,000 compounds; about 75 (0.4%) were called active.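 The calls were made as follows: active = compounds whose four printed spots each glow above background more than chance allows, each with a p-value under 7%; inactive = the rest.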 For the sample, actives were picked, then their nearest neighbours and some compounds at random.

test system: mutant tumor protein p53 (GST-tagged), Homo sapiens; assay: binders of human mutant p53, primary screen, biochemical, small molecule microarray, anti-GST fluorescence (AID 624136); details: small molecule microarray binding

outcome, inactive:
C[C@@H]1CN([C@H](C)CO)C(=O)c2cccc(NC(=O)Nc3ccc(F)cc3)c2O[C@@H]1CN(C)Cc1ccc(C(F)(F)F)cc1
O=C(NCc1cccnc1)c1cnn2c(C(F)F)cc(-c3ccccc3)nc12
CNC[C@H]1OCCCC[C@@H](C)Oc2ccc(NC(=O)c3ccncc3)cc2C(=O)N([C@H](C)CO)C[C@H]1C
Cn1nnc2cc(C(=O)N(CCO)c3ccccc3)ccc21
C[C@@H]1CN([C@@H](C)CO)C(=O)Cc2cc(NC(=O)Cc3cn(C)c4ccccc34)ccc2O[C@H]1CN(C)Cc1ccc(C(=O)O)cc1
Cc1noc(C)c1S(=O)(=O)Nc1cccc2c1O[C@H](CN(C)Cc1ccc(C(F)(F)F)cc1)[C@H](C)CN([C@@H](C)CO)C2=O
CC(=O)Nc1ccccc1-c1cn(CC(=O)N2CCOCC2)nn1
CCCN(C)C[C@@H]1OCCCC[C@H](C)Oc2ccc(NS(=O)(=O)c3ccc(C)cc3)cc2C(=O)N([C@H](C)CO)C[C@@H]1C
Cc1noc(C)c1NC(=O)Nc1ccc2c(c1)C(=O)N([C@@H](C)CO)C[C@H](C)[C@@H](CN(C)C)O2
C[C@@H]1CN([C@@H](C)CO)C(=O)c2cc(N(C)C)ccc2O[C@@H](C)CCCCO[C@@H]1CN(C)C(=O)CCC(F)(F)F
CC(C)NC(=O)Nc1ccc2c(c1)C(=O)N([C@H](C)CO)C[C@H](C)[C@@H](CN(C)C(=O)CCCN(C)C)OCCCC[C@@H](C)O2
Cc1noc(C)c1S(=O)(=O)Nc1ccc2c(c1)CC(=O)N([C@@H](C)CO)C[C@H](C)[C@H](CN(C)C(=O)Nc1ccccc1)O2
CC(C)NC(=O)N(C)C[C@@H]1OCCCC[C@@H](C)Oc2ccc(NC(=O)CCCN(C)C)cc2C(=O)N([C@@H](C)CO)C[C@@H]1C
COc1ccc(S(=O)(=O)Nc2ccc3c(c2)C(=O)N([C@@H](C)CO)C[C@@H](C)[C@H](CN(C)S(=O)(=O)c2cccs2)O3)cc1
COc1ccc(NC(=O)N(C)C[C@H]2Oc3ccc(NS(=O)(=O)c4ccc(C)cc4)cc3C(=O)N([C@@H](C)CO)C[C@H]2C)cc1
COc1ccc(C(=O)CCC(=O)Nc2cccnc2)c(OC)c1
C[C@H](CO)N1C[C@H](C)[C@H](CN(C)S(=O)(=O)c2cccs2)OCCCC[C@H](C)Oc2ccc(NC(=O)CCCN(C)C)cc2C1=O
CCOC(=O)c1c(CN2CCOCC2)nc2c3ccccc3ccn12
CS(=O)(=O)N(CC(=O)Nc1ccc(F)c(F)c1)c1ccccc1F
COC(=O)c1ccccc1NC(=O)Cc1coc2cc(C)cc(C)c12
COc1ccc(-c2nnc(SCC(=O)Nc3c(C)n[nH]c3C)n2-c2ccccc2)cc1OC
C[C@H]1CN([C@@H](C)CO)C(=O)Cc2cc(NC(=O)c3ccncc3)ccc2O[C@@H]1CN(C)C(=O)Nc1ccccc1
C[C@@H]1CCCCO[C@H](CN(C)Cc2ccc3c(c2)OCO3)[C@@H](C)CN([C@H](C)CO)C(=O)c2cc(N(C)C)ccc2O1
O=C1N(CCS(=O)(=O)c2ccccc2)Cc2ccccc2[C@H]2OC(c3ccc(OCCCO)cc3)=N[C@@]12CCS(=O)(=O)c1ccccc1
C[C@H](CO)N1C[C@H](C)[C@H](CN(C)C(=O)Nc2ccc(F)cc2)Oc2ccc(NC(=O)Cc3cn(C)c4ccccc34)cc2CC1=O
C[C@H](CO)N1C[C@H](C)[C@H](CN(C)S(=O)(=O)c2ccc(Cl)cc2)Oc2c(NS(C)(=O)=O)cccc2C1=O
C[C@@H]1CN([C@@H](C)CO)C(=O)c2cc(NC(=O)Cc3ccccc3)ccc2O[C@H]1CN(C)CC1CC1
C[C@H]1CN([C@@H](C)CO)C(=O)c2cc(NC(=O)NC3CCCCC3)ccc2O[C@@H]1CN(C)C(=O)Nc1cccc2ccccc12
COc1ccccc1-c1nnc(SCC(=O)Nc2ccccc2)o1
C[C@@H]1CN([C@H](C)CO)C(=O)c2cc(NS(=O)(=O)c3ccccc3)ccc2O[C@@H](C)CCCCO[C@H]1CN(C)C(=O)C1CCCCC1
Cc1ccc(S(=O)(=O)N(C)CC(=O)Nc2ccc(C#N)cc2)cc1
C[C@H]1CN([C@@H](C)CO)C(=O)c2cccc(NC(=O)Nc3cccc4ccccc34)c2O[C@@H]1CN(C)C(=O)NC1CCCCC1
C[C@H](CO)N1C[C@H](C)[C@H](CN(C)S(=O)(=O)c2cccs2)Oc2c(NS(=O)(=O)c3ccc(Cl)cc3)cccc2C1=O
O=C(C1=C[C@H](c2csc3ccccc23)C[C@H](OCc2ccc(CO)cc2)O1)N1CCCCC1
C[C@@H]1CN([C@H](C)CO)C(=O)Cc2cc(NC(=O)Nc3ccc(F)cc3)ccc2O[C@@H]1CN(C)Cc1ccc2c(c1)OCO2
C[C@@H]1CN([C@@H](C)CO)C(=O)Cc2cc(NS(=O)(=O)c3ccc(Cl)cc3)ccc2O[C@H]1CN(C)CC1CCCCC1
CNC[C@@H]1Oc2ncc(-c3ccc(F)cc3)cc2C(=O)N([C@H](C)CO)C[C@@H]1C
CCNc1nc(NCC)nc(OCC#N)n1
CO[C@@H]1[C@@H](OC(N)=O)[C@@H](O)C(Oc2ccc3c(O)c(NC(=O)c4ccc(O)c(CC=C(C)C)c4)c(=O)oc3c2C)OC1(C)C (stereo not given in full)
COc1ccc2ncnc(NCc3ccc4c(c3)OCO4)c2c1
COc1ccc(S(=O)(=O)Nc2ccc3c(c2)CC(=O)N([C@H](C)CO)C[C@H](C)[C@H](CN(C)Cc2ccc(C(F)(F)F)cc2)O3)cc1
C[C@H]1CN([C@@H](C)CO)C(=O)Cc2cc(NC(=O)NC3CCCCC3)ccc2O[C@H]1CN(C)S(=O)(=O)c1cccs1
COc1ccc(CN(C)C[C@H]2Oc3c(NC(=O)c4cnccn4)cccc3C(=O)N([C@H](C)CO)C[C@@H]2C)cc1
COc1cc(CCC(=O)O)oc(=O)c1
C[C@H](CO)N1C[C@H](C)[C@@H](CN(C)C(=O)Nc2ccc3c(c2)OCO3)Oc2ccc(NS(=O)(=O)c3ccc(Cl)cc3)cc2C1=O
